We go through 70 compounds from ChEMBL document CHEMBL3988442, “University of Dundee, Small-Polar-MMV Screening Library” (2021).

The campaign covered roughly 67,000 compounds. About 300 (0.45%) showed an effect of 50% or more. The entries come from a sample that favours strong results as a whole.

Sequence of Polyketide synthase Pks13 (Mycobacterium tuberculosis (strain ATCC 25618 / H37Rv)) (I6X8D2 whole entry): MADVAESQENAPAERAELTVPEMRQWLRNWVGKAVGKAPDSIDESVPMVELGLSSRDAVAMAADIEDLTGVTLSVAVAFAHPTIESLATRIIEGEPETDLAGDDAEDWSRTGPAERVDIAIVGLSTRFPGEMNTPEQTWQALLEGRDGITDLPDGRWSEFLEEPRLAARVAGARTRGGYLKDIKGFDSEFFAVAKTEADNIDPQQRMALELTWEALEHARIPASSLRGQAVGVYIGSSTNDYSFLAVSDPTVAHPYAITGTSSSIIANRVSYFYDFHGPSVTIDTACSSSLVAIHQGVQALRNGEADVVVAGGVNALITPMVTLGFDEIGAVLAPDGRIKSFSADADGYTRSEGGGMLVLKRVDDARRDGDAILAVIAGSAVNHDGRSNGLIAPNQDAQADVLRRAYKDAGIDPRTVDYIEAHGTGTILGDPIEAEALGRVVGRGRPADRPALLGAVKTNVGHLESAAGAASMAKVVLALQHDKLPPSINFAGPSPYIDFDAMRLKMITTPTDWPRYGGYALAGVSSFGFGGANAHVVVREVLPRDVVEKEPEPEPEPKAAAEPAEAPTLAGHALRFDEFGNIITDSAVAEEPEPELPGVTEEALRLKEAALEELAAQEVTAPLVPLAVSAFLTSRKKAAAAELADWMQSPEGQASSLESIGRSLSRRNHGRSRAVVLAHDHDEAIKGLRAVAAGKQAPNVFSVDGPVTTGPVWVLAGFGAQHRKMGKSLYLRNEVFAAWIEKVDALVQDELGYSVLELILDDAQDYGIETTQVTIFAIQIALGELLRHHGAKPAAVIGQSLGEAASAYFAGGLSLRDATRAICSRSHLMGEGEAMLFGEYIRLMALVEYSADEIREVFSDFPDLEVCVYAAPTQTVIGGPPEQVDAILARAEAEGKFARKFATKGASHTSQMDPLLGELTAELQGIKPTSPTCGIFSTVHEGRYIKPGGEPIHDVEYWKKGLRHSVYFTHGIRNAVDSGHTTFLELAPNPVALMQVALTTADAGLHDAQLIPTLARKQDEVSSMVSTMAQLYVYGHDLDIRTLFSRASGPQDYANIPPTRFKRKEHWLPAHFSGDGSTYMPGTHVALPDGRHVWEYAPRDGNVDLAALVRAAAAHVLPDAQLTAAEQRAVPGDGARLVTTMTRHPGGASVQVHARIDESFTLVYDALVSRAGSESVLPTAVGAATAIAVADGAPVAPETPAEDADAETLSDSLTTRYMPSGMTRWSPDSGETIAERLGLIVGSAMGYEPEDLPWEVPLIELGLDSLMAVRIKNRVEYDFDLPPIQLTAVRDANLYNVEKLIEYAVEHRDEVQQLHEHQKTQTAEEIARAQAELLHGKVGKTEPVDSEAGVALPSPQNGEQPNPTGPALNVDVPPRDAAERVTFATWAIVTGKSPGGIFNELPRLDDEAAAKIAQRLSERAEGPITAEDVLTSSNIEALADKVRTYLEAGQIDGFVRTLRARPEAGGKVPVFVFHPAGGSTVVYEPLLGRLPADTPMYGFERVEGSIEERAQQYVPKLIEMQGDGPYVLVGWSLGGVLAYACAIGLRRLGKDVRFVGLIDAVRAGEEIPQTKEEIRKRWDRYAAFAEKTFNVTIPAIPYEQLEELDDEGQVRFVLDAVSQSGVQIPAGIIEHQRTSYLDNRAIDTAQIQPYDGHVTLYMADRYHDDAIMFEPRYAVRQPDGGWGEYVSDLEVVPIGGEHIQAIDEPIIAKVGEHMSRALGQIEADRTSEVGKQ

The assay has as its target Polyketide synthase Pks13 (Mycobacterium tuberculosis (strain ATCC 25618 / H37Rv)) (UniProt I6X8D2). The assay can be described thus: Mycobacterium tuberculosis Polyketide synthase 13 Thioesterase (PKS13). Set-up: scale not given: in the data most compounds retested in dose-response had high values. The format is functional. The note with it: 30 µM.
Consider `CC(C)c1n[nH]c(C(=O)Nc2cc[nH]n2)c1Br`, for which the Percent Effect was -20%.
On to `COCCNC(=O)c1cn(C(C)(C)C)c2ncccc12`, for which the Percent Effect is -9.36%.
Regarding `CSCc1ccc(N2CCC(C(O)Cc3ccccc3)CC2)nc1` (stereo not given), the Percent Effect came to 101%.
As for `Cc1cc(CN2C[C@H]3CCC[C@@]3(COCC3CCOCC3)C2)no1`, the figure is -40.7%; as for `CCc1nc(Cn2c(=O)c3c(C(F)(F)F)cc(C)nc3n2C)no1`, 9.67%.
In the case of `COC(=O)Nc1ccc(CNc2cncc(-n3cccn3)n2)cc1`, the Percent Effect amounted to 25.1%.
As for `Cn1cnc(-c2nc(C(=O)NCCN3CCCC3)c3ccccn23)c1`, the figure is 18.6%; as for `Cc1nc(CO[C@H]2CN(C(=O)c3ccc[nH]3)[C@@H]3COC[C@H]23)cs1`, -11.9%.
As for `Cn1cncc1-c1nnc([C@H]2CCN(CC(C)(C)C)C2)o1`, the Percent Effect is 25.7%.
As for `N#Cc1cccc(N2CCC(CO)(CCCc3ccccc3)CC2)n1`, the figure is 67.6%; as for `Cc1nnc([C@H]2CCN(CCCc3ccccc3)C2)o1`, 8.46%.
As for `CC(C)c1nc(CN2CCc3onc(-c4cccc(F)c4)c3C2)no1`, the figure is 91.2%.
As for `NC(=O)C1CCN(C(=O)NCc2ccc3c(c2)OCCO3)CC1`, the figure is -21.9%; as for `Cc1nc(CCNC(=O)NC(C)c2ccc3c(c2)OCCO3)cs1` (stereo not given), -9.04%; as for `c1cncc(OC[C@@]23CCO[C@@H]2CCN(Cc2cccs2)C3)c1`, 12.4%.
Consider `Cc1cnn(CC2CCCN2Cc2cc(=O)n3ccccc3n2)c1` (stereo not given), for which the Percent Effect was 2.94%.
As for `Cc1cnn(CC(C)NCC(=O)NCCOc2ccccc2)c1` (stereo not given), the figure is 95.2%; as for `CS(=O)(=O)N1CCO[C@@H]2CN(C(=O)C3CC(F)(F)C3)C[C@@H]2C1`, -14.3%.
As for `Cc1cc(C)c2cc(CNC(C)C)c3nn(C)c(=O)n3c2c1`, the figure is 52.3%; as for `Cc1cc2c(N)nc(=O)n(CC(=O)Nc3cccc(Cl)c3)c2s1`, 11.9%; as for `COCc1noc(-c2ccc(N(C)Cc3ncccc3C)nc2)n1`, 5.81%.
As to `Cc1noc(C)c1C(=O)N1CCCCC1c1cc(C)n2ccnc2n1` (stereo not given), the Percent Effect is -1.89%.
Turning to `COc1ccc2nc(C[C@@H]3C[C@@H](C(C)C)[C@H](CN(C)C)C=C3C)[nH]c2n1`, the Percent Effect is -71.1%.
As for `O=C(O)[C@]12CCCN(Cc3ccccn3)[C@@H]1CCN(c1cnccn1)C2`, the figure is 95.4%; as for `CNC(=O)CN1CCO[C@H]2CN(CC3CCOC3)C[C@H]21` (stereo not given in full), -18.9%.
As for `O=C1N(C2CCCCC2)C[C@H]2CN(C3CCC3)CCN12`, the figure is 5.32%; as for `C[C@@H]1C[C@@H]2CCN(Cc3nccs3)C[C@H]2O1`, -25.2%; as for `COc1cccc(C2CCCN2C(=O)c2cc3c([nH]c2=O)CCC3)c1` (stereo not given), 43.2%.
For `CCOc1ccc(NC2CCN(CC(F)(F)F)C2=O)cc1C` (stereo not given) the value was 7.36%.
Take `Cc1ccc(NC(=O)c2nc3c(s2)CCCN3C(C)C)cn1`: the Percent Effect was -9.2%.
On to `CC1=N[C@@]2(CC[C@@H]3CN(CC(=O)N(C)C)C[C@@H]32)C(=O)N1CC(C)C`, for which the Percent Effect stood at -5.03%.
As for `O=C(CC1CCCC1)N1C[C@H](OCc2ccncc2)[C@H]2OCCC[C@H]21`, the figure is -0.106%.
As for `CC(C)c1cc(CN2CCC(N)CC2)no1`, the figure is 11.6%; as for `CNc1ncc(CN(C)C(=O)c2cccc(Cn3cccn3)c2)cn1`, 118%.
For `Cc1cc(C)cc(CN2C[C@@H]3OCCN(S(=O)(=O)N(C)C)[C@@H]3C2)c1` the value was -14.4%; for `CN(CCC(F)(F)F)C(=O)c1nc(S(C)(=O)=O)n2ccccc12`, -23%; for `CC(=O)N1CCN2C(=O)N(Cc3ccc(F)cc3)C[C@H]2C1`, -33.1%.
As to `CCN1CCc2cc(C(=O)N(C)C)c(NCC3CC3)nc2CC1`, the Percent Effect is -12.5%.
For `CC(CNS(=O)(=O)CCCC#N)c1ccsc1` (stereo not given) the value was -31.9%; for `COc1ccccc1-n1c(C)cc(CNC(=O)NC(C)C)c1C`, 0.233%; for `Cc1cc(NCCO)nc(-c2ccccc2O)n1`, 19.7%.
As for `CNC(=O)c1cc2c(nc1NCC1CC1)CCNCC2`, the figure is 81.7%; as for `Cc1cccc(CN2CC[C@H]3[C@H]2CCN3C(=O)c2cnn(C)c2)n1`, 3.27%; as for `CC1CN(C(=O)c2cc(=O)[nH]c3ccc(F)cc23)CCO1` (stereo not given), 6.5%.
For `CCc1noc(CN(CCC2CCCCC2)CC(N)=O)n1` the value was 6.76%.
`CCOC(=O)[C@@H]1[C@@H](c2ccccc2)CN2CCN(C(C)=O)C[C@H]12`: the Percent Effect was 0.569%.
As for `CCNc1ncc(C(=O)N2CCc3c(nc(C)nc3N(C)C)C2)cn1`, the figure is 50.1%.
For `CCC1(CC)Cc2ccccc2-c2nc(CN(C)C)nc(O)c21` the value was -41.1%; for `Cc1ccc(S(=O)(=O)n2ccn(C(=O)CC(C)C)c2=O)cc1`, 10.8%; for `Cn1ccc(C(=O)NCc2cccc(N3CCCCC3=O)c2)cc1=O`, 14.5%.
As for `CCOc1c(Cl)cc(/C=C/c2ncc(C(=O)O)s2)cc1OC`, the figure is 23.8%; as for `Cc1cccc(C(C)CNS(=O)(=O)CCCC#N)c1` (stereo not given), 50.7%; as for `COc1ccc2c(c1)c(-c1nc(N(C)C)ncc1CN)cn2C`, -8.95%.
`Clc1ccc(-c2nnc([C@H]3CCN(C4CCCCC4)C3)o2)cc1`: the Percent Effect is -3.49%.
Take `CC(NC(=O)Nc1cccnc1N1CCCC1)c1nncn1C` (stereo not given): the Percent Effect stood at 56%.
For `CCc1cccc(NS(=O)(=O)c2cc(C)c(C(=O)O)s2)c1` the value was 56.8%; for `Cc1cc(CN2CC[C@@H]3[C@@H](CCC(=O)N3CCc3c[nH]cn3)C2)oc1C`, -32.9%.
For `CSc1ccc2cc(CN(C)CCO)c(=O)[nH]c2c1` the value was 67%.
As for `CCCNC(=O)c1nc2c(o1)CN(C(=O)CN(C)C)C2`, the figure is -38.7%; as for `CC(Nc1cnn(C)c(=O)c1Cl)c1ccc(F)cc1` (stereo not given), -8.28%; as for `COCc1nc(C(=O)N2CCCC2c2ccncc2)cs1` (stereo not given), -19.5%.
For `CC(=O)NC1CCCN(C(=O)NCc2ccc(-c3ccn[nH]3)cc2)C1` (stereo not given), the Percent Effect was -5.89%.
For `CCS(=O)(=O)N1CC[C@H]2O[C@H](c3nnc(C)o3)CC[C@H]21`, the Percent Effect amounted to -8.23%.
For `CCn1cc(-c2cc(-c3cc(CN(C)C)cs3)nc(N)c2C#N)c(C)n1` the value was 76.9%.
With `O[C@]12CCNC[C@H]1CN(c1ccnc3ccccc13)CC2`, the Percent Effect was -11.7%.
For `CCn1nnc(NCc2ccc(-c3ccc(Br)cc3)o2)n1` the value was 31.1%; for `O=C1[C@@H]2CCN(CC3CC3)C[C@@H]2OCCN1c1ccsc1`, 2.34%.
As for `COCC(=O)NC[C@H]1CC[C@H](c2nnc(-c3cccnc3)o2)CC1`, the figure is 5.07%.
As for `Cc1cn2c(=O)c(-c3ccnc(N4CCC[C@@H]4CO)n3)cnc2s1`, the figure is 72.5%; as for `O=C(c1cc(-c2ccco2)nc2c(Cl)cccc12)N1CCS(=O)(=O)CC1`, -5.09%.
